# The antibiotic and cytotoxicity screens of Wong et al. (2023)
# About 3,300 (8.5%) of roughly 39,000 compounds were called active. This is one part of a sample in which actives are shown more often than they occur.
# System: HepG2
# Experiment: cytotoxicity call (relative viability < 0.9)
# Details: 10 µM
row,SMILES,cytotoxicity call
1,C[C@@H]1CN([C@@H](C)CO)C(=O)c2cc(C#Cc3ccccc3)cnc2O[C@@H]1CN(C)S(=O)(=O)c1ccccc1F,active
2,C[C@@H]1CCCCO[C@H](CN(C)S(=O)(=O)c2ccc(F)cc2)[C@@H](C)CN([C@H](C)CO)C(=O)c2cc(NC(=O)Cc3ccccc3)ccc2O1,active
3,COc1cc(Nc2ncc(F)c(Nc3ccc4c(n3)N(COP(=O)(O)O)C(=O)C(C)(C)O4)n2)cc(OC)c1OC,active
4,C[C@@H]1CN([C@@H](C)CO)C(=O)c2c(c3ccccc3n2C)-c2ccccc2CO[C@@H]1CN(C)C(=O)Nc1ccccc1,inactive
5,COc1ccc(NC(=O)Nc2ccc3c(c2)CC(=O)N([C@@H](C)CO)C[C@H](C)[C@@H](CN(C)Cc2ccc(Cl)c(Cl)c2)O3)cc1,active
6,C[C@@H]1CCCCO[C@H](CN(C)S(=O)(=O)c2ccccc2)[C@H](C)CN([C@@H](C)CO)C(=O)c2cc(NC(=O)C3CCCCC3)ccc2O1,inactive
7,Cc1cccc(S(=O)(=O)N2C[C@@H](O)COC[C@@H]3O[C@H](CC(=O)NCc4ccncn4)CC[C@H]32)c1,inactive
8,Cc1ccc(S(=O)(=O)N(C)C[C@H]2Oc3ccc(NS(C)(=O)=O)cc3C(=O)N([C@@H](C)CO)C[C@H]2C)cc1,inactive
9,Cc1cc(C(=O)Nc2cccc3c2O[C@H](CN(C)C(=O)NC(C)C)[C@@H](C)CN([C@@H](C)CO)C3=O)n(C)n1,inactive
10,O=CN[C@H](Cc1ccccc1)C(=O)O,inactive
11,C[C@@H]1CN([C@H](C)CO)C(=O)Cc2cc(NC(=O)Nc3cccc4ccccc34)ccc2O[C@H]1CN(C)Cc1ccc(Oc2ccccc2)cc1,inactive
12,C[C@H](CO)N1C[C@H](C)[C@@H](CN(C)Cc2ccc(C(F)(F)F)cc2)Oc2ccc(NC(=O)C3CCCCC3)cc2CC1=O,inactive
13,C[C@@H]1CN([C@@H](C)CO)C(=O)Cc2cc(NC(=O)Nc3ccc(C(F)(F)F)cc3)ccc2O[C@@H]1CN(C)Cc1ccc(C(F)(F)F)cc1,active
14,CN1C(=O)[C@@H]2[C@@H]3C[C@H]4[C@@H](O[C@H]1[C@H]42)[C@H]3O,inactive
15,COc1ccc(NC(=O)Nc2ccc3c(c2)CC(=O)N([C@H](C)CO)C[C@H](C)[C@@H](CN(C)Cc2ccc(Cl)c(Cl)c2)O3)cc1,inactive
16,C[C@@H]1CN([C@@H](C)CO)C(=O)c2cc(NS(=O)(=O)c3ccc(F)cc3)ccc2O[C@@H]1CN(C)Cc1ccc(-c2ccccc2)cc1,active
17,CCC(=O)N1C[C@]2(CN(C2)C(=O)CN2CCOCC2)c2c([nH]c3cc(ccc23)OC)[C@H]1CO,inactive
18,Cc1noc(C)c1NC(=O)Nc1ccc2c(c1)C(=O)N([C@H](C)CO)C[C@@H](C)[C@@H](CN(C)CC1CCCCC1)OCCCC[C@H](C)O2,inactive
19,C[C@H]1CCCCO[C@@H](CN(C)S(=O)(=O)c2ccc(Cl)cc2)[C@@H](C)CN([C@@H](C)CO)C(=O)c2cc(NC(=O)CCC(F)(F)F)ccc2O1,inactive
20,C[C@@H]1CCCCO[C@@H](CN(C)Cc2ccc(C(F)(F)F)cc2)[C@@H](C)CN([C@H](C)CO)C(=O)c2cc(NC(=O)Nc3ccc(F)cc3)ccc2O1,inactive
21,C[C@H]1CCCCO[C@H](CN(C)C(=O)NC2CCCCC2)[C@@H](C)CN([C@@H](C)CO)C(=O)c2cc(NC(=O)CCC(F)(F)F)ccc2O1,inactive
22,C[C@@H]1CN([C@@H](C)CO)C(=O)c2cc(NC(=O)Nc3cccc4ccccc34)ccc2O[C@@H]1CN(C)Cc1ccc(C(=O)O)cc1,inactive
23,CC/C=C\C/C=C\C/C=C\C/C=C\C/C=C\C/C=C\CCC(=O)OCC,inactive

row,SMILES,cytotoxicity call
1,COc1ccc(S(=O)(=O)Nc2ccc3c(c2)C(=O)N([C@H](C)CO)C[C@H](C)[C@@H](CN(C)C(=O)C2CCCCC2)OCCCC[C@H](C)O3)cc1,inactive
2,Cc1noc(C)c1NC(=O)Nc1ccc2c(c1)C(=O)N([C@H](C)CO)C[C@@H](C)[C@H](CN(C)Cc1ccc(C(F)(F)F)cc1)O2,inactive
3,COc1ccc(NC(=O)Nc2ccc3c(c2)C(=O)N([C@H](C)CO)C[C@@H](C)[C@@H](CN(C)C(=O)Nc2ccc(C(F)(F)F)cc2)O3)cc1,inactive
4,C[C@@H]1CCCCO[C@@H](CN(C)Cc2ccc(Cl)c(Cl)c2)[C@@H](C)CN([C@H](C)CO)C(=O)c2cc(NS(=O)(=O)c3ccc(F)cc3)ccc2O1,active
5,CC(C)(C)S(=O)N1Cc2cc(C(=O)N[C@@H]3CCN(Cc4ccccc4)C3)nc(-c3cccc(-c4cccc(F)c4)c3)c2[C@@H]1CCO (stereo partly drawn),inactive
6,CO[C@H](CN(C)C(=O)Nc1ccc(C(F)(F)F)cc1)[C@@H](C)CN(Cc1ccccc1Cl)[C@@H](C)CO,inactive
7,C=CCC[C@H](Cc1ccc(F)cc1)C(=O)OC[C@H](Cc1c[nH]c2ccccc12)NC(=O)[C@@H](CC=C)CC(=O)N[C@@H](CO)Cc1ccccc1,active
8,C[C@@H]1CCCCO[C@H](CN(C)Cc2ccc(C(F)(F)F)cc2)[C@@H](C)CN([C@@H](C)CO)C(=O)c2cc(NC(=O)Nc3ccc(F)cc3)ccc2O1,active
9,c1cnc2c(c1)OCCN2,inactive
10,C[C@@H]1CN([C@H](C)CO)C(=O)Cc2cc(NC(=O)Nc3ccccc3)ccc2O[C@H]1CN(C)Cc1ccc(Cl)c(Cl)c1,active
11,Cc1noc(C)c1NC(=O)N(C)C[C@@H]1Oc2c(NS(=O)(=O)c3ccccc3)cccc2C(=O)N([C@@H](C)CO)C[C@H]1C,inactive
12,Cc1noc(C)c1NC(=O)N(C)C[C@H]1OCCCC[C@@H](C)Oc2ccc(NC(=O)NC3CCCCC3)cc2C(=O)N([C@@H](C)CO)C[C@H]1C,inactive
13,COc1ccc(CC[C@@H](OC(=O)[C@H]2CCCCN2C(=O)Cc2ccccc2)c2cccc(OCC(=O)O)c2)cc1OC,active
14,C[C@H](CO)N1C[C@H](C)[C@H](CN(C)C(=O)Nc2ccccc2)OCCCC[C@H](C)Oc2ccc(NC(=O)Nc3ccc4c(c3)OCO4)cc2C1=O,inactive
15,C[C@@]12CC[C@@H]3c4ccc(O)cc4C[C@H](CCCCCCCCC[S@@](=O)CCCC(F)(F)C(F)(F)F)[C@@H]3[C@@H]1CC[C@@H]2O,inactive
16,Cc1noc(C)c1NC(=O)N(C)C[C@H]1OCCCC[C@H](C)Oc2ccc(NC(=O)c3ccccc3)cc2C(=O)N([C@@H](C)CO)C[C@@H]1C,inactive
17,COc1ccc(/C=C/CN(C/C=C/c2ccc(OC)cc2)CCCNS(=O)(=O)c2cccc3cnccc23)cc1,inactive
18,C[C@@H]1CN([C@@H](C)CO)C(=O)Cc2cc(NC(=O)Nc3ccc(C(F)(F)F)cc3)ccc2O[C@H]1CN(C)Cc1ccccc1,inactive
19,C=CC[C@@H](CC(=O)N[C@H](CO)Cc1ccccc1)C(=O)NC[C@H](OC(=O)[C@@H](CC=C)Cc1ccc(F)cc1)c1ccccc1,active
20,COc1ccc(NC(=O)Nc2ccc3c(c2)C(=O)N([C@@H](C)CO)C[C@@H](C)[C@@H](CN(C)S(=O)(=O)c2ccc(OC)cc2)OCCCC[C@H](C)O3)cc1,inactive
21,C[C@@H]1O[C@@H](O[C@@H]2C=C(CO)[C@H]3[C@H](O[C@@H]4O[C@H](CO)[C@@H](O)[C@H](O)[C@H]4O)OC=C[C@H]32)[C@H](O)[C@H](O)[C@H]1OC(=O)/C=C/c1ccccc1,inactive
22,CN1N=C2CCN(C(=O)[C@@H](COCc3ccccc3)NC(=O)C(C)(C)N)C[C@@]2(Cc2ccccc2)C1=O,inactive
